Experimental data from PubChem BioAssay (NCI).
This is part of a sample that, as a whole, favours compounds with a hit. Of some 79,000 tested, about 15% had one in any assay. Active and inactive are the calls of the source. Cut-off read from the data, not from the text of the source: active = growth inhibition above about 70%; inactive = the rest.

Legend:
[1] = NCI Yeast Anticancer Drug Screen. Data for the wt2 strain (AID 169);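 note: 0% = growth of vehicle-treated yeast cultures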; conditions: S. cerevisiae wt2 strain growth inhibition, hits give high values
Method in brief: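 Values express reduction in yeast growth under compound treatment, referenced to vehicle-treated cells.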

[2] = NCI Yeast Anticancer Drug Screen. Data for the mlh1 strain (AID 171);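 note: 0% = growth of vehicle-treated control cultures of the same strain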; conditions: S. cerevisiae mlh1 strain growth inhibition, hits give high values
Method in brief: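 Steps: expose the defined-mutant yeast strain to compound; expose a parallel culture to vehicle; measure growth; express compound effect as inhibition relative to the vehicle culture.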

[3] = NCI Yeast Anticancer Drug Screen. Data for the sgs1 strain (AID 173);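 note: 0% = growth of vehicle-only control cultures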; conditions: S. cerevisiae sgs1 mutant, hits give high values
Method in brief: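 Treat defined-mutant yeast with compound; measure growth; calculate inhibition relative to vehicle-treated cells.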

[4] = NCI Yeast Anticancer Drug Screen. Data for the mlh1 rad18 strain (AID 175); conditions: S. cerevisiae mlh1 rad18 strain growth inhibition, hits give high values
Method in brief: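 Test agents were incubated with a yeast strain of defined genotype (DNA damage repair defect). Inhibition of growth was derived by comparison with vehicle-exposed cultures.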

[5] = NCI Yeast Anticancer Drug Screen. Data for the rad18 strain (AID 177); conditions: S. cerevisiae rad18 mutant growth inhibition, hits give high values
Method in brief: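 A genetically defined yeast mutant impaired in DNA damage repair was treated with test compounds, then its growth was measured against cultures receiving vehicle alone.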

Measured: growth inhibition

O=Cc1ccc2c(c1)C(=O)c1ccccc1C2=O
inactive: [1]; at 1.2 µM 0% | [1]; at 3.7 µM 4% | [1]; at 11.0 µM 14% | [1]; at 33.0 µM 32% | [1]; at 100.0 µM 51% | [2]; at 1.2 µM 2% | [2]; at 3.7 µM 1% | [2]; at 11.0 µM 10% | [2]; at 33.0 µM 44% | [3]; at 1.2 µM -3% | [3]; at 3.7 µM -3% | [3]; at 11.0 µM 8% | [3]; at 33.0 µM 38% | [3]; at 100.0 µM 56% | [4]; at 5.0 µM (retest, dose inferred, filed as 0.5) 10% | [4]; at 50.0 µM (retest, dose inferred, filed as 5.0) 61% | [4]; at 50.0 µM 67.8% | [5]; at 1.2 µM -1% | [5]; at 3.7 µM 0% | [5]; at 11.0 µM 14% | [5]; at 33.0 µM 61%
active: [2]; at 100.0 µM 82% | [5]; at 100.0 µM 81%
